Compound activity from PubChem BioAssay.
ELG1 DNA repair: ELG1-dependent DNA repair inhibition; HEK293T ELG1-luciferase reporter, luminescence, 16 h; DNA damage induced by 5-fluorouridine; Potency, µM (top dose mostly 46.1 µM), for the others: at the highest dose activity change, negative = inhibition, actives largely listed as inhibitors; hit rate 2.3% among 330,000; AID 504467; note: potency is the fitted concentration of half-maximal effect; nearly all actives have a fitted effect of over 55% in size
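Cells (2,000 per well) received 5-fluorouridine plus test compound or DMSO and were incubated 16 hr at 37 °C, 5% CO2. Luciferase activity was read by luminescence 30 min after ONE-Glo addition; signal suppression marked inhibition of damage-induced ELG1 function.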
TDP1 cell noCPT: qHTS for Inhibitors of human tyrosyl-DNA phosphodiesterase 1 (TDP1): qHTS in cells in absence of CPT; DT40 Tdp1-/- hTDP1 cells, no CPT, ATP luminescence, 48 h; Potency, µM (highest dose often 46.2 µM), for the others: top-dose activity change, negative = growth inhibition, usual class: inhibitors; hit rate 15% among 420,000; AID 686978, 2013; note: potency is the fitted concentration of half-maximal effect; nearly all actives have a fitted effect of over 55% in size
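Chicken DT40 Tdp1-/- cells stably complemented with human TDP1 were seeded at 400 cells/well with DMSO in place of 20 nM camptothecin. After compound pinning, cells grew at least 48 hr at 37 °C; viability read by CellTiter-Glo luminescence.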
RORg inh: blocks mouse ROR gamma transcriptional activity; P51450; Drosophila S2 Gal4-RORgamma UAS-luciferase reporter, 20 h; Potency, µM (highest dose often 53.6 µM), without a hit: top-dose activity change, negative = inhibition, most hits filed as inhibitors; hit rate 5.4% among 310,000; AID 2551; note: potency is the fitted concentration of half-maximal effect; nearly all actives have a fitted effect of over 60% in size
Target sequence (P51450 whole entry, looked up, the tested form may be a part): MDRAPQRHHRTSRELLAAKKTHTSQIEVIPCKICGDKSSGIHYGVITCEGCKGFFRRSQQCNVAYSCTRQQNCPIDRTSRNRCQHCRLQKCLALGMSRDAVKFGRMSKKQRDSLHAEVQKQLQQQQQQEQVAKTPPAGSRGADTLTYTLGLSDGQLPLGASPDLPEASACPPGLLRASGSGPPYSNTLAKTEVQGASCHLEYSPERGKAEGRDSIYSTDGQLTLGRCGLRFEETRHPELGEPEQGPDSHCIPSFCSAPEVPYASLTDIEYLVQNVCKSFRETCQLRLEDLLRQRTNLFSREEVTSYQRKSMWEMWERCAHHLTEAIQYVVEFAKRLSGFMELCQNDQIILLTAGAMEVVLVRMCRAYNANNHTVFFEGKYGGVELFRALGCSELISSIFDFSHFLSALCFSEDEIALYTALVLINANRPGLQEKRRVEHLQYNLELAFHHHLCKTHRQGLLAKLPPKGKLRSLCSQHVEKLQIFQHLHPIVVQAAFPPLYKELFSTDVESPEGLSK
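Drosophila Schneider cells stably carrying a metallothionein-driven Gal4 DBD–ROR gamma fusion and a UAS-Photinus luciferase reporter were exposed to compound for 1 hr, then induced with copper sulfate (700 uM final) for 20 hr at ambient temperature before luminescence reading.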
DT40 TDP1 CPT: DT40-hTDP1 cell growth loss with CPT; hit rate 12% among 420,000; Potency, µM (doses to about 46.2 µM), without a hit: at the top dose activity change, negative = growth inhibition, actives largely listed as inhibitors; chicken DT40 Tdp1-/-;hTDP1 cells + 20 nM CPT, ATP luminescence, 48 h; note: potency is the fitted concentration of half-maximal effect; nearly all actives have a fitted effect of over 55% in size
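Chicken DT40 Tdp1-/- cells stably complemented with human TDP1 were seeded at 400 cells/well in medium containing 20 nM camptothecin, exposed to pin-transferred compounds, and grown at 37 °C for at least 48 hr. Viability was read as ATP luminescence.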
IL1B secr inh: inflammasome signaling inhibition, IL-1 beta readout. THP-1 LPS/ATP IL-1B secretion, AlphaLISA, 16 h; stronger effect = lower value. activity change, % at 57.5 µM. hit rate 4.7% among 360,000. AID 743279; in the data active = activity change below about -50%; inconclusive = mostly about -30% to -49%
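Secreted IL-1B measured by AlphaLISA bead assay after 16 h compound exposure of THP-1 cells; compounds (final up to 57.5 uM) added 1 h before LPS (250 ng/mL) and ATP (1.25 mM) stimulation; lower signal means less secretion.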
VP16 counter: inhibits Gal4-VP16 luciferase reporter, ROR gamma counter-screen | hit rate 3.5% among 310,000 | Drosophila S2 Gal4-VP16 UAS-luciferase, luminescence, 20 h | Potency, µM (highest dose often 53.6 µM), for inactives: at the top dose activity, negative = inhibition, most hits filed as inhibitors;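 note: Gal4-VP16 expression switched on by copper sulfate through the metallothionein promoter; potency is the fitted concentration of half-maximal effect; nearly all actives have a fitted effect of over 50% in size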
An asterisk follows results filed as active; ? = inconclusive; · = no result given; [ ] = remark or other dose. Only some compounds are listed: those with a hit (about 21% of all), similar ones and a draw of the others. Unless noted, calls come from the whole dose curve; as a rule, active = well fitted curve in the direction sought with a large enough effect; inconclusive = small, poorly fitted or top-dose-only effect, or another doubt; inactive = no such curve, though single readings can be large; an effect the other way counts as inactive or inconclusive. % is set by controls: 0 for no effect and ±100 for the full control effect.

SMILES	ELG1 DNA repair	TDP1 cell noCPT	RORg inh	DT40 TDP1 CPT	IL1B secr inh	VP16 counter
CN1C(=O)C(C)(C)c2cc(S(=O)(=O)N3CCN(c4cccc(Cl)c4)CC3)ccc21	3%	?	?	?	34	5%
CC12C=C(/C=C/C=C/c3ccco3)C(C)(C1)C(/C=C/c1ccco1)CC2=O (stereo not given)	·	·	21%[10 µM]	·	·	-2%[10 µM]
COc1ccccc1N(C(=O)c1snc(C(N)=O)c1N)C(C(=O)NCCC(C)C)c1ccco1 (stereo not given)	3%	-29%	?	?	-19	3%
Cc1ccc(CS(=O)(=O)c2ncc(Cl)c(C(=O)Nc3nc4ccc(C)cc4s3)n2)cc1	·	3.7µM*	·	2.9µM*	·	·
COCCc1ccc(OC2(C)CCN(Cc3ccc(OC)c4ccccc34)C2)cc1 (stereo not given)	·	16µM*	·	?	11	·
O=C(NC1=NCCS1)c1cc(-c2ccc(F)cc2)nc2ccccc12	?	?	10µM*	?	-73*	11µM*
Cc1noc(C)c1S(=O)(=O)N1CCCC(C(=O)Nc2ccc(Cl)cn2)C1 (stereo not given)	16µM*	?	13%	?	6	0%
Cc1nn(C)cc1CN(C)C(=O)c1nn2c(c1Br)NC(c1cccs1)CC2C(F)(F)F (stereo not given)	?	15µM*	?	?	31	6%
CC(=O)O[C@@H]1CC2C(C)(C)C(=O)C=C[C@]2(C)C2CC[C@]3(C)C(=CC[C@H]3C3CO[C@@H](C(C)(C)O)[C@H](O)C3)[C@@]21C (stereo not given in full)	·	-8%[9.04 µM]	14%	?	·	2%
COc1ccc(NC(=S)NC(=O)c2cc3ccccc3o2)c(OC)c1	5%	-6%	8.9µM*	-8%	-3	-24%
CC(C(=O)c1ccccc1)[n+]1cccc(Br)c1 (stereo not given)	-2%	?	-6%	?	22	-9%
O=C(Nc1ccccc1)N(CCN1CCOCC1)Cc1cccc(Cl)c1	5%	-1%	43%	5%	-14	11%
Cc1ccc(OCCCCn2c(-c3ccc(Cl)cc3)nc3ccccc3c2=O)cc1	·	-10%	·	-19%	·	·
Cc1ccccc1/C=C/c1nc2ccccc2c(=O)[nH]1	?	?	?	16µM*	35	?
Cc1ccc(C(O)c2ncc(-c3ccc(Cl)cc3)[nH]2)cc1F (stereo not given)	·	?	·	?	-4	·
N/C(=N\OC(=O)c1cc([N+](=O)[O-])ccc1Cl)c1cccnc1	29%	?	-5%	?	-101*	-3%
CCCc1ccc(C(=O)CN2C(=O)C(=O)N(C3CCCC3)C2=O)cc1	?	2%	·	-14%	17	·
CN1c2ccsc2/C(=N/NC(=O)c2c(F)cccc2F)CS1(=O)=O	-12%	-13%	3.2µM*	-14%	12	5µM*
CCn1cnnc1SCC(=O)NCC1COc2ccccc2O1 (stereo not given)	?	1.8µM*	·	-2%	0	·
C=CCNC(=O)/C(C#N)=C/c1cn(-c2ccccc2)nc1-c1cccs1	-3%	?	-6%	?	-9	-3%
COc1cccc(Nc2nc3ccc(C(=O)c4ccccc4)cc3n3c(C)nnc23)c1	·	?	·	12µM*	·	·
Cc1ccc(-c2cnc(NCc3c(F)cccc3Cl)n2C)cc1	·	23µM*	·	15µM*	·	·
CC(c1ccccc1)N(CC(=O)NC1CCCCC1)S(=O)(=O)c1cccc(C(F)(F)F)c1 (stereo not given)	-6%	16µM*	7%	?	-62*	3%
COc1cccc(/C=C/C(=O)OCC(=O)NCc2ccco2)c1OC	8%	-27%	22%	-15%	41	-16%
O=C(CCCN1CCC(O)(c2cccc(C(F)(F)F)c2)CC1)c1ccc(F)cc1	?	?	-1%	?	-54*	8%
SMILES	ELG1 DNA repair	TDP1 cell noCPT	RORg inh	DT40 TDP1 CPT	IL1B secr inh	VP16 counter
O=C(OCC(O)COC(=O)c1cccnc1)c1cccnc1	-3%	7%	0%	-4%	14	-1%
CC(=O)Nc1ncnc2c1c(-c1ccc(Cl)cc1)nn2C(C)(C)C	3%	?	?	?	93	-7%
CCN(CC)S(=O)(=O)c1ccc(N2CCCC2)c(NC(=O)C2CSC3(C)CCC(=O)N23)c1 (stereo not given)	-17%	?	·	?	-24	·
COc1cccc(NC(=O)C(NCCc2ccc(S(N)(=O)=O)cc2)c2ccccc2)c1 (stereo not given)	1%	-29%	-12%	-18%	18	-13%
Cc1cc(C)n(-c2cc(N3CCN(S(=O)(=O)c4ccc(Br)cc4)CC3)ccc2[N+](=O)[O-])n1	-16%	12µM*	34%	12µM*	-25	7%
Cc1ccc(NC(=O)C(=O)NCc2ccc(/C=C(/C#N)C(=O)NCc3cccnc3)o2)cc1C	-22%	16µM*	-12%	?	0	?
CCCCC1CCC(C(=O)N2CC(=O)Nc3ccc(C)cc3C2c2ccc(F)cc2)CC1 (stereo not given)	·	?	·	9.2µM*	·	·
Cc1ccc(-c2c[n+](CC(=O)Nc3nc(-c4ccccc4)cs3)c3n2CCC3)cc1	-6%	18µM*	-5%	15µM*	-28	8%
CCCc1nnc(NC(=O)CCC(=O)N2CCN(Cc3ccc(Cl)cc3)CC2)s1	-25%	?	-15%	16µM*	19	6%
S=C(Nc1ccccn1)NC1CCCC1	-1%	0%	-27%	0%	164	-8%
CC1(C(=O)Nc2cccc(NS(C)(=O)=O)c2)CCN1Cc1ccccc1OC(F)F (stereo not given)	·	16µM*	·	23µM*	-22	·
C=CCn1c(Cc2cccs2)nnc1SCC(=O)Nc1cc(OC)cc(OC)c1	?	16µM*	43%	?	-15	3%
Cc1nnc(SCC(=O)NC2CCCCC2)n1-c1ccccc1	·	2%	·	2%	21	·
COCCn1c(SCC(=O)c2ccccc2)nc2c(c1=O)SC(C)C2 (stereo not given)	0%	?	25%	23µM*	-5	-3%
O=C(COc1cccc2ccccc12)N1c2ccccc2CCc2ccccc21	-21%	18µM*	-2%	?	?	-14%
CC(C)C(NC(=O)CCNC(=O)c1ccc(C(C)(C)C)cc1)c1nc2ccccc2[nH]1 (stereo not given)	17%	18µM*	·	?	1	·
COc1ccc(NC(=O)CSc2nc3ccccc3c(=O)n2CCC(=O)N2CCCCC2)cc1	?	?	41%	?	-25	-8%
